PubChem BioAssay (EPA / NIEHS)
Inconclusive results are not listed. Activity calls are given as the source filed them. The calls were made as follows: active = hit-call score of the fitted dose curve at least 0.9, where 1 is the maximum; inconclusive = response in the unintended direction; inactive = score below 0.9.

target: AR (gene 367) (UniProt P10275); assay: ACEA_AR_antagonist_80hr: ACEA Biosciences xCELLigence Real-Time Cell Analysis on Androgen Receptor Antagonism for Proliferation (AID 2283787);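 also: 22Rv1 human prostate cancer cells with growth followed by electrical impedance; hits lower the impedance growth signal relative to DMSO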
In short: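 Measures real-time proliferation of 22Rv1 prostate cancer cells by electrode impedance at 80 hours after dosing. Test articles ran at eight concentrations (1:4 steps, top 100 uM final) in biological duplicate.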

AR (gene 367), sequence (P10275 whole entry, looked up): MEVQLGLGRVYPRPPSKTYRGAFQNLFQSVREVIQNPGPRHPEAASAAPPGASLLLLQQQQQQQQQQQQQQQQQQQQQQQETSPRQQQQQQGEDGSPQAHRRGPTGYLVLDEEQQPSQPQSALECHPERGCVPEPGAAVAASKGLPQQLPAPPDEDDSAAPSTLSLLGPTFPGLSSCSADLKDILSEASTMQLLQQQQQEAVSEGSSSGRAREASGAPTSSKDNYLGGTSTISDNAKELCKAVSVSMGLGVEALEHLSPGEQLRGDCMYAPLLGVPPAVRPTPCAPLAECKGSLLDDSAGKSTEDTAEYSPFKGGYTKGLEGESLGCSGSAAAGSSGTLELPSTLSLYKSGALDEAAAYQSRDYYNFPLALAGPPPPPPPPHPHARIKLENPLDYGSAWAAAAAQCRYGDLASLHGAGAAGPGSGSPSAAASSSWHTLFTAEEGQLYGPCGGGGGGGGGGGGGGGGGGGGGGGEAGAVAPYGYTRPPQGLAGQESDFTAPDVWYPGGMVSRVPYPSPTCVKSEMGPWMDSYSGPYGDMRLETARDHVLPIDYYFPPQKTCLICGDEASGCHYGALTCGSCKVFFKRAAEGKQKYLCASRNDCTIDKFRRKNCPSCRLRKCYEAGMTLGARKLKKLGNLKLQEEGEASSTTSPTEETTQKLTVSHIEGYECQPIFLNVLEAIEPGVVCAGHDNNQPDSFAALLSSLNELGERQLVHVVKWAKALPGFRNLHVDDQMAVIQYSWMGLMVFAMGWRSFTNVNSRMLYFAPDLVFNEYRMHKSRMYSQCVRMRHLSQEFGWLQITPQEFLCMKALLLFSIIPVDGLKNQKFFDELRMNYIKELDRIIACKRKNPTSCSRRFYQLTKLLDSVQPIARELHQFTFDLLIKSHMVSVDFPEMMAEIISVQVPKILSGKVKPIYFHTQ

| Compound | outcome | AC50 |
| --- | --- | --- |
| CC1(C)C(=O)N(Br)C(=O)N1Br | inactive |  |
| CC(C)=CCCC(C)CCO (stereo not drawn) | inactive |  |
| Fc1ccccc1[C@@H](F)COC1CCC(Nc2ncnc3[nH]ncc23)CC1 (stereo partly drawn) |  | 54 µM (active) |
| O=C(CCCCCCCCc1cccnc1)N1CCC(C=C(c2ccccc2)c2ccccc2)CC1 |  | 7.53 µM (active) |
| O=C(O)c1cccc(N(Cc2cccnc2)c2ccc(OC(F)F)c(OC(F)F)c2)c1 |  | 77.6 µM (active) |
| CCCCCCc1ccc(O)cc1O |  | 11 µM (active) |
| Nc1nc2ncc(CNc3ccc(C(=O)N[C@@H](CCC(=O)O)C(=O)O)cc3)nc2c(=O)[nH]1 | inactive |  |
| Cc1ccc(O)cc1 | inactive |  |
| CCCCC(CC)COC(=O)c1ccc(C(=O)OCC(CC)CCCC)cc1 (stereo not drawn) | inactive |  |
| Oc1ccc2c(c1)-c1ccccc1C2 |  | 50 µM (active) |
| Cc1ccc(N)cc1O |  | 74.4 µM (active) |
| CCOc1cccc(-n2cc(C(=O)N3CCN(c4cc(C(=O)O)c5ccccc5c4)CC3)nc2-c2ccc(C)cc2)c1 |  | 12.5 µM (active) |
| CCCN(C1CCN(C(=O)C2CCNCC2)CC1)[C@@H]1CCc2ccc(OC)cc2C1 |  | 63.9 µM (active) |
